nsP2pro inh: Primary qHTS for inhibitors of NSP2Pro chikungunya virus (CHIKV) | Polyprotein P1234 (Chikungunya virus (strain S27-African prototype)), Q8JUX6 | FRET peptide cleavage, nsP2pro, fluorescence 1 h | Potency, µM (highest dose often 24.9 µM), inactives show at the top dose activity change, negative = inhibition, most hits filed as inhibitors | 1.1% of 31,000 active; further: nearly all actives have a fitted effect of over 60% in size
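Recombinant nsP2pro (150 nM) was preincubated with compound 15 min at room temperature in 10 mM Tris-HCl pH 8.0, 0.01% Tween 20. Peptide 2 FRET substrate (2.5 uM) was then added and fluorescence read after 1 h. Seven-point series, up to 25 uM.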
CHIKV nsP2 cell: Secondary cell base assay for inhibitors of NSP2Pro Chikungunya virus (CHIKV) | shares compounds with nsP2pro inh | cell-based CHIKV nsP2 protease reporter assay | Potency, µM (titrated, usually from 51.1 µM), for inactives: at the top dose activity change, negative = inhibition, actives largely listed as inhibitors | 10% of 450 active | AID 1964100, 2024; further: nearly all actives have a fitted effect of over 70% in size
Target sequence (Q8JUX6 220-798 limits assumed): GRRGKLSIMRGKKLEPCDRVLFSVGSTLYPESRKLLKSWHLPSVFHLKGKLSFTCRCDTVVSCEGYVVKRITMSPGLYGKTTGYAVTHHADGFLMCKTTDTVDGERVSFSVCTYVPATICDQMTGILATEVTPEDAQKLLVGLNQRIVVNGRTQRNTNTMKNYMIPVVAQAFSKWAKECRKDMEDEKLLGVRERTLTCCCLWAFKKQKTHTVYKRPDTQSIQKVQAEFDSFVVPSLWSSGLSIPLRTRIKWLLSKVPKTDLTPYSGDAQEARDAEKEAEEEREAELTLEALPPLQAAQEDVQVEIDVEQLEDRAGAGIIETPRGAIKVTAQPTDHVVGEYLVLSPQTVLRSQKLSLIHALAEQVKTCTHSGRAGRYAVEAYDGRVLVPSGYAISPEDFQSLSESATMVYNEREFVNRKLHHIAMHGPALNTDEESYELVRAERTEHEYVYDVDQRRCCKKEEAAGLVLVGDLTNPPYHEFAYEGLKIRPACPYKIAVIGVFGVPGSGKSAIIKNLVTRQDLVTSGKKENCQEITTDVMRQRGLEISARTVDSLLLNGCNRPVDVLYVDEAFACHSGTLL
CHIKV NSP2 FL: Selectivity profile for inhibitors of NSP2Pro chikungunya virus (CHIKV): Full length NSP2 enzyme counterscreen (CHIKV-NSP2) | shares compounds with nsP2pro inh | 39% of 410 active | AID 1964101, 2024 | Full-length CHIKV NSP2 protease enzymatic counterscreen | Potency, µM (highest dose often 50.7 µM), without a hit: at the highest dose activity change, negative = inhibition, most hits filed as inhibitors; further: nearly all actives have a fitted effect of over 65% in size
Furin counterscr: Selectivity profile for inhibitors of NSP2Pro chikungunya virus (CHIKV): Human furin counterscreen. shares compounds with nsP2pro inh. Recombinant human furin enzymatic counterscreen, fluorogenic substrate. Potency, µM (series often up to 50.6 µM), inactives show at the top dose activity change, negative = inhibition, hits mostly inhibitors. 6% of 410 active. AID 1964102, 2024
nsP2 NS23 pep: Selectivity profile for inhibitors of NSP2Pro chikungunya virus (CHIKV): Endogenous NS2/3 peptide Counterscreen; shares compounds with nsP2pro inh; Purified CHIKV nsP2 protease, endogenous NS2/3 peptide cleavage; Potency, µM (series often up to 51 µM), inactives show at the highest dose activity change, negative = inhibition, actives largely listed as inhibitors; 34% of 410 active; AID 1964103, 2024; further: nearly all actives have a fitted effect of over 55% in size
Papain cs: Selectivity profile for inhibitors of NSP2Pro chikungunya virus (CHIKV): Papain Counterscreen | shares compounds with nsP2pro inh | purified papain protease activity, enzymatic inhibition | Potency, µM (series often up to 51 µM), for the others: at the highest dose activity change, negative = inhibition, actives largely listed as inhibitors | 5% of 410 active
nsP2pro conf qHTS: Confirmatory qHTS for inhibitors of NSP2Pro chikungunya virus (CHIKV). shares compounds with nsP2pro inh. CHIKV nsP2 protease enzymatic activity, qHTS. Potency, µM (series often up to 25.5 µM), for inactives: at the top dose activity change, negative = inhibition, actives largely listed as inhibitors. 43% of 410 active; further: nearly all actives have a fitted effect of over 75% in size
HCV NS3 4A cs: Selectivity profile for inhibitors of NSP2Pro chikungunya virus (CHIKV): NS34A-HCV Counterscreen; 20% of 410 active; shares compounds with nsP2pro inh; HCV NS3/4A protease biochemical counterscreen; Potency, µM (doses to about 50.9 µM), actives largely listed as inhibitors; further: nearly all actives have a fitted effect of over 55% in size
The depositor's hits bear a star; i = inactive; ? = inconclusive; nt = no result shown; [ ] = remark or other dose. This is one part of a sample in which hits are shown more often than they occur. The call rests on the fitted dose curve. On the % scale 0 is the no-effect control and ±100 the full control effect; potency means the concentration at half of the fitted maximal effect.

SMILES | nsP2pro inh | others
O=C(c1cccc(C(F)(F)F)c1)N1CC(CO)C2(CCNCC2)C1 (centres undefined) | -4%
O=C1c2c(O)cccc2Cc2cccc(O)c21 | 26%
COc1ccccc1OCCNC(=O)c1ccc2c(c1)N(C)C1CCCCN1C2=O (centres undefined) | i
O=[S+]1([O-])c2cccnc2OC(Cn2cccc2)CN1Cc1cccc(F)c1 (centres undefined) | i
CN1C[C@H](NCc2nccs2)CCC[C@@H](C(=O)NC2CCOCC2)CC1=O | 0%[39.2 µM]
CO[C@@]12CC3[C@@H]([C@@H](O)[C@@H](OC(C)=O)C4[C@](C)(COC(C)=O)CCC[C@]34C)[C@@H](C)C1=CC(=O)O2 (some centres undefined) | -6%[10 µM]
Nc1ccc(-c2ccc(NC(=O)c3cccs3)cn2)cc1 | 5%
COc1ccc(-c2nnc(SCC(=O)Nc3c(C)cccc3C)nc2-c2ccc(OC)cc2)cc1 | -25%
O=C(CC[C@@H]1CNC(=O)[C@@H]2C[C@H](NC(=O)C3CC3)CN12)NCc1cccs1 | -12%[39.2 µM]
COCCNC(=O)Nc1ccc2nc(-c3cccs3)c(-c3cccs3)nc2c1 | ? | CHIKV nsP2 cell=-4%;CHIKV NSP2 FL=34%;Furin counterscr=-10%;nsP2 NS23 pep=-10%;Papain cs=49%;nsP2pro conf qHTS=8%;HCV NS3 4A cs=i
N#Cc1cc(C2=Nc3ccc(Br)cc3NC(=O)C2)ccn1 | -7%
O=C(Nc1cccc(F)c1)c1cc(-c2ccc[nH]2)n[nH]1 | 88%
C[C@@H]1C[C@H](O)/C=C/[C@H](O)[C@@H](O)CC(=O)O1 | -17%
CC(=O)NC[C@H]1OC[C@@H](NCC(C)(C)C)[C@@H]1O | i
Cc1ccc(CN2CCn3c(nn(-c4ccncc4)c3=O)C2)cc1 | 2%[39.2 µM]
CN=C(N)NCCCCC/C=C(/C)CC(C)C1OC(=O)C(C)C(O)/C=C/C(C)C(O)CC(O)C(C)C(O)CCC(C)C(O)CC2(O)OC(CC(OC(=O)CC(=O)O)CC(O)CC(O)C(C)C(O)/C(C)=C/CCC1C)CC(O)C2O (centres undefined) | 16%[5.1 µM]
CC1=C2C[C@@]3(C)C(CCC[C@@H]3C)C(O)C2OC1=O (some centres undefined) | 9.9µM* | CHIKV nsP2 cell=-11%;CHIKV NSP2 FL=13µM*;Furin counterscr=-2%;nsP2 NS23 pep=?;Papain cs=?;nsP2pro conf qHTS=7.1µM*;HCV NS3 4A cs=i
O=C(O)C1=C(CSc2nnnn2CS(=O)(=O)O)CS[C@@H]2[C@@H](NC(=O)[C@H](O)c3ccccc3)C(=O)N12 | -23%
CC(C)c1nc(CN(C)C(=O)N[C@@H](CCN2CCOCC2)C(=O)N[C@H](CC[C@H](Cc2ccccc2)NC(=O)OCc2cncs2)Cc2ccccc2)cs1 | -8%
COC[C@@H]1OC(=O)/C(=C\N(C)CCCN(C)C)C2=C(O)C(=O)C3=C([C@@H](OC(C)=O)C[C@@]4(C)[C@@H]3CC[C@@H]4O)[C@@]21C | -11%
CCCC[C@H](NC(C)=O)C(=O)N[C@H]1CC(=O)NCCCC[C@@H](C(=O)O)NC(=O)[C@H](Cc2c[nH]c3ccccc23)NC(=O)[C@H](CCCN=C(N)N)NC(=O)[C@@H](Cc2ccccc2)NC(=O)[C@H](Cc2cnc[nH]2)NC1=O | 0%
C/C=C1/[C@H](O[C@@H]2O[C@H](CO)[C@@H](O)[C@H](O)[C@H]2O)OC=C(C(=O)OC)[C@H]1CC(=O)OCCc1ccc(OC(=O)C[C@@H]2C(C(=O)OC)=CO[C@@H](O[C@@H]3O[C@H](CO)[C@@H](O)[C@H](O)[C@H]3O)/C2=C/C)cc1 | 11%[5.1 µM]
COC[C@]1(O)CCN(C(=O)CSCc2ccccc2C)CC1(C)C | -3%
O=C(Nc1ccc2c(c1)OCCO2)c1ccc(-c2nc3ccccc3[nH]2)cc1 | -18%
OC1CC(c2cccc(F)c2)N(Cc2ccc(-c3ccn[nH]3)o2)C1 (centres undefined) | ? | CHIKV nsP2 cell=-2%;CHIKV NSP2 FL=-40%;Furin counterscr=-6%;nsP2 NS23 pep=?;Papain cs=-7%;nsP2pro conf qHTS=?;HCV NS3 4A cs=i

Bioassay records (PubChem BioAssay)
